# ATXN2 expr inh – reduces ATXN2 reporter expression in HEK-293 cells; Potency, µM (top dose mostly 57 µM), without a hit: at the top dose activity change, negative = inhibition, usual class: inhibitors; AID 1745845; HEK-293 ATXN2-luciferase reporter, luminescence, 24 h; actives 0.72% (n = 360,000); also: % is scaled to controls: 0 for no effect and ±100 for the full control effect; nearly all actives have a fitted effect of over 55% in size
#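 ATXN2-luciferase reporter cells (luciferase flanked by upstream and downstream ATXN2 gene portions) were treated 24 h at 37 °C with compounds at up to 57 uM. SteadyGlo luminescence gave expression; GF-AFC fluorescence gave viability.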
# TGFb SMAD3 inh – inhibitors of TGF-b signaling | HepG2 CAGA-GFP TGF-b/SMAD3 reporter, GFP fluorescence, 18 h; TGF-beta stimulated, 500 pg/mL final | Potency, µM (top dose mostly 46.1 µM), without a hit: at the top dose activity, negative = inhibition, hits mostly inhibitors | actives 1.2% (n = 410,000) | AID 588855; also: % is scaled to controls: 0 for no effect and ±100 for the full control effect; nearly all actives have a fitted effect of over 65% in size
#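 TGF-beta reporter screen: HEPG2 CAGA-GFP, 1% FBS, 500 pg/mL TGF-beta final, 18 h; per-cell GFP summed per well; curves fitted and categorized by class.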
# S2 tox – viability counter-screen for ATXN expression inhibitors; S2 cells (HEK-293 line with an ATXN2-luciferase reporter) viability, CellTiter-Fluor protease fluorescence, 24 h; Potency, µM (top dose mostly 56.7 µM), hits mostly cytotoxic; actives 0.49% (n = 400,000); also: nearly all actives have a fitted effect of over 40% in size
# ALOX12 inh – ALOX12 (human) lipoxygenase inhibition; P18054; purified 12hLO, xylenol orange hydroperoxide absorbance; Potency, µM (highest dose often 108 µM), for inactives: at the top dose activity change, negative = inhibition, hits mostly inhibitors; actives 1.1% (n = 580,000); AID 1671190; also: % is scaled to controls: 0 for no effect and ±100 for the full control effect
# Target sequence (P18054 whole entry, looked up): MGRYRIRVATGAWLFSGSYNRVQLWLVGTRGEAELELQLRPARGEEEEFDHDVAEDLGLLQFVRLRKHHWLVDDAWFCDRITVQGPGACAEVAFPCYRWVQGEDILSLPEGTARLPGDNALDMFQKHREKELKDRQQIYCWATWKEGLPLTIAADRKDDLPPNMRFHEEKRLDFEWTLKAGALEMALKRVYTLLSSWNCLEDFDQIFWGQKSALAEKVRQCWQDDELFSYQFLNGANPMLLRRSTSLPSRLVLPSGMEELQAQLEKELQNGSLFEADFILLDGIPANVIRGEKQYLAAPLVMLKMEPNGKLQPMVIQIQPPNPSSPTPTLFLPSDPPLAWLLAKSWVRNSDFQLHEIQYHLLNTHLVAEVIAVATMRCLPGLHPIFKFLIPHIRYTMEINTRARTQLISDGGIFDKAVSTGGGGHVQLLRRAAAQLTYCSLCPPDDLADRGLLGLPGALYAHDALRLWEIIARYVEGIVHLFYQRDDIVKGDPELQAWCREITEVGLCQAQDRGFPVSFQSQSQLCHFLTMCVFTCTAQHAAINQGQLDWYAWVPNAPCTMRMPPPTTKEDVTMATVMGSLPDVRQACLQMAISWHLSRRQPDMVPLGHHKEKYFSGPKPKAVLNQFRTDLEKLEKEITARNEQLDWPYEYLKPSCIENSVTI
#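 Purified human 12hLO (150 nM final) in 25 mM Hepes, 0.01% Triton X-100, pH 7.0 was preincubated 15 min at room temperature with compound. Then 40 uM arachidonic acid was added, 30 min. Hydroperoxide was read by Fe-XO absorbance ratio 573/405 nm.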
# HepG2 viability – counter-screen for TGF-b inhibitors: cytotoxicity in HepG2 cells; HepG2 CAGA-GFP viability, ATP luminescence, 18 h; Potency, µM (highest dose often 46.1 µM), without a hit: at the highest dose activity change, negative = cytotoxicity, actives largely listed as cytotoxic; actives 0.76% (n = 410,000); AID 588856
#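 HepG2 CAGA-GFP cells (1000/well, DMEM with 1% FBS) received compound, then TGF-beta at 500 pg/mL final, and were incubated 18 hours at 37 degrees C. Viability was read by CellTiter-Glo luminescence. Media-only wells were set as complete cell-killing and DMSO as no toxicity.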
# The depositor's hits bear a star; i = inactive; ? = inconclusive; . = no result shown; ! = not confirmed by another sample; [ ] = remark or other dose. Only some compounds are listed: those with a hit (about 2.7% of all), similar ones and a draw of the others. Calls follow the shape of the dose curve; as a rule, active = well fitted curve in the direction sought with a large enough effect; inconclusive = small, poorly fitted or top-dose-only effect, or another doubt; inactive = no such curve, though single readings can be large; an effect the other way counts as inactive or inconclusive. Potency is read from the fitted curve at half-maximal effect.
SMILES,ATXN2 expr inh,TGFb SMAD3 inh,S2 tox,ALOX12 inh,HepG2 viability
Cn1c(O)c(C(=Nc2ccccc2)SCc2ccc(Cl)cc2)c(=O)n(C)c1=O,.,?,i,16µM*,-54%
COc1cc2c3cc1Oc1c(OC)c(OC)cc4c1[C@H](Cc1ccc(cc1)Oc1cc(ccc1O)C[C@H]3N(C)CC2)N(C)CC4,-11%,?,14µM*,?,-51%
Cc1ncc2c(n1)C[C@@H]1CC[C@H]2N1C(=O)Nc1ccc2c(c1)OCCO2,.,.,.,49%,.
O=C(NC1CN2CCC1CC2)c1ccc(Cl)cc1 (stereo not drawn),.,.,.,18%,.
CCOc1cccc(=NC2CCCCC2)c2c(C)n(C)c(C)c12,?,10µM*,?,-5%,-10%
CCCCc1cn(C[C@H]2C[C@@H]3CCN2C[C@@H]3C(=O)NCc2ccc(F)cc2)nn1,.,.,.,3%[176 µM],.
CCOc1cc(CN2CCN(C(=O)Cc3ccccc3)CC2)ccc1OC,.,-3%,i,0.5µM*,5%
COc1cc2c3cc1Oc1cc(ccc1O)C[C@@H]1c4c(cc(OC)c(O)c4Oc4ccc(cc4)C[C@H]3N(C)CC2)CCN1C,?,1%,4µM*,?,-5%
Cc1cccc(OCC(=O)N2[C@H]3CC[C@@H]2c2cnc(-c4ccccc4)nc2C3)c1,.,.,.,28%,.
CCN(CC)c1ccc(/C=C2\C(=O)NC(=O)N(Cc3ccco3)C2=O)cc1,-13%,-15%,i,45µM*,-4%
CC[C@H]1CN2CC[C@H]1C[C@@H]2CNS(=O)(=O)c1cccc(F)c1,.,.,.,13%[176 µM],.
CCC(C(=O)Nc1ccccc1C(=O)OC)n1nc(C)c2c(C)n(-c3ccc(C)cc3)nc2c1=O (stereo not drawn),.,11µM*,.,-30%,-15%
O=C1/C(=C/c2ccccc2)C[C@@]2(O)[C@H]3Cc4ccc(O)c5c4[C@@]2(CCN3CC2CC2)C1O5 (stereo partly drawn),3.5µM*,5.6µM*,7.1µM*,.,10µM*
CCc1ccc(N2C(=O)NC(=O)/C(=C\C=C\c3ccco3)C2=O)cc1,.,?,10µM*,0%,-33%
CCN(CC)C(=O)c1ccc(N2C(=O)CCS2(=O)=O)cc1Cl,.,.,.,-6%,.
Cc1cccc(N2C(=O)/C(=C/c3ccc(N4CCN(C)CC4)o3)C(=O)NC2=S)c1C,-8%,19%,?,45µM*,-8%
CC(=O)OC1CC2(O)C3CCC4CC(O)CCC4(C)C3CCC2(C)C1C1=CC(=O)OC1 (stereo not drawn),0.32µM*,2µM*,?,14%,-44%
O=C(Nc1ccc2n(c1=O)C[C@H]1C[C@@H]2CN(CC2CCCCC2)C1)C1CCCCC1,.,.,.,3%[176 µM],.
CC(C)(C)CN1CCCC2(CC(c3cccnc3)=NO2)C1 (stereo not drawn),.,.,.,3%[12.5 µM],.
COc1cc2c3cc1Oc1cc(ccc1O)C[C@@H]1c4c(cc(OC)c(O)c4Oc4cccc(c4)C[C@@H]3N(C)CC2)CC[N+]1(C)C,12%,0%,i,-13%,2%
Cc1nc(-c2ccco2)cc([C@H]2CN3CC[C@H]2C[C@@H]3CNCc2ccccc2)n1,.,.,.,67%[176 µM],.
COc1ccc(N2CCN(CCc3ccncc3)CC2)cc1,-10%,29%,?,-12%,7%
CN(C(=O)c1cn(Cc2ccccc2)c2ccccc12)C1CCS(=O)(=O)C1 (stereo not drawn),.,.,.,16%,.
COC(=O)C1=C(c2cccc(C#N)c2)C[C@@H]2CC[C@H]1N2C(=O)NCc1cc(C)oc1C(F)(F)F,-12%,-8%,i,3%,-36%
O=C1CSC(c2ccc(F)cc2F)c2cn[nH]c2N1 (stereo not drawn),.,.,.,12%,.
SMILES,ATXN2 expr inh,TGFb SMAD3 inh,S2 tox,ALOX12 inh,HepG2 viability
Cc1ccc(C(C)C)cc1OCC(=O)N1CCN(Cc2nc(N)c3ccccc3n2)CC1,.,.,.,35%,.
O=[N+]([O-])c1ccc(C(c2ccc([N+](=O)[O-])cc2)c2ccc([N+](=O)[O-])cc2)cc1,32µM*,?,?,-26%,-21%
Cc1c(CCNS(=O)(=O)c2ccccc2)sc2nc(-c3ccc(Cl)cc3)nn12,.,13µM*,.,1%,-20%
Cc1ccc(N2C(=O)NC(=O)/C(=C/C=C/c3ccco3)C2=O)cc1,?,11µM*,?,?,-31%
COc1ccc(-c2cc([C@H]3CN4CC[C@H]3C[C@@H]4CN)n(C)n2)cc1OC,.,.,.,101%[176 µM],.
COc1ccc2cc1Oc1ccc(cc1)C[C@H]1c3cc(c(OC)cc3CCN1C)Oc1c(OC)c(OC)cc3c1[C@H](C2)N(C)CC3,?,?,25µM*,?,-60%
CCOc1cccc(CC(=O)NCc2ccc3c(c2)CCN3C(=O)c2cccc(C)c2)c1OCC,?,?,28µM*,-7%,-12%
CCOP(=O)(Nc1ccc2c(c1)C(=NNC(N)=S)c1ccccc1-2)OCC,?,?,?,22µM*,-32%
CCN1CCN(C(=O)Cc2c(C)n(C(=O)c3ccc(Cl)cc3)c3ccc(OC)cc23)CC1,-13%,-17%,?,?,-22%
O=[S+]1([O-])NC2(CCN(CC3CCCCC3)C2)COc2ccncc21 (stereo not drawn),.,.,.,6%[6.33 µM],.
C[C@@H]1CNCCN1c1ccc(N2CC[C@H](O)C2)c(C#N)c1,.,.,.,-28%,.
Clc1ccccc1CNCCc1c[nH]c2ccccc12,.,-16%,?,-7%,-35%
Cc1cc(N2CCNC[C@H]2C)ccc1N1CCN[C@H](C)C1,.,.,.,40µM*,.
Cn1nc(-c2ccc3ccccc3c2)cc1[C@H]1CN2CC[C@H]1C[C@@H]2CNS(=O)(=O)c1ccccc1,.,.,.,42%,.
CC1OC(OC2C(O)CC(OC3C(O)CC(OC4CCC5(C)C(CCC6C5CCC5(C)C(C7=CC(=O)OC7)C(O)CC65O)C4)OC3C)OC2C)CC(O)C1O (stereo not drawn),0.32µM*,?,?,3%,-44%
CC(C)c1ccc(N2C(=O)NC(=O)/C(=C/C=C/c3ccco3)C2=O)cc1,28µM*,?,.,45µM*,16%
CCc1ccc(CNCCc2c[nH]c3ccccc23)cc1,.,?,i,0.89µM*!,-87%
C[C@]12CCC3C(CC[C@H]4C[C@H](O)CC[C@]34C)C1C[C@@H](O)[C@H]2O (stereo partly drawn),-16%,-6%,i,0%,14µM*
COCC(=O)NC[C@H]1C[C@@H]2CCN1C[C@@H]2c1cc(-c2ccc(OC)cc2)nn1C,.,.,.,19%[176 µM],.
CC(C)(C)c1ccc(OCC(=O)N2CCN(Cc3nc(N)c4ccccc4n3)CC2)cc1,.,.,.,-1%,.
CS(=O)(=O)N1CCC2(C1)N=C(c1cccnc1)C(=O)N2 (stereo not drawn),.,.,.,26%[176 µM],.
c1ccc(-c2cc(-c3ccccc3)[n+](-c3ccccc3)c(-c3ccccc3)c2)cc1,8.9µM*,13µM*,.,1%,-23%
O=c1[nH]c(=S)[nH]c(O)c1N=Nc1cccc(S(=O)(=O)N2CCOCC2)c1,.,6%,i,40µM*,6%
CN(C)CC(=O)Nc1ccc2n(c1=O)C[C@H]1C[C@@H]2CN(C(=O)c2cccnc2)C1,.,.,.,86%[176 µM],.
O=C(CCc1nc2ccccc2s1)N1[C@H]2CC[C@@H]1c1cnc(-c3ccc(F)cc3)nc1C2,.,.,.,22%,.
